The target in assay [1] is Tyrosine-protein kinase Yes (Homo sapiens) (UniProt P07947). In words: qHTS for small molecule inhibitors of Yes1 kinase: Primary Screen (AID 686947). Further: nearly all actives have a fitted effect of over 60% in size. Further: potency means the concentration at half of the fitted maximal effect. In short, it runs like this:
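In this qHTS format, inhibition is expressed relative to DMSO controls with enzyme (maximum) and without enzyme (minimum). The 60 min room-temperature reaction uses 0.1 mM ATP, with ADP detected by luminescence.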

A short description of assay [2]: qHTS for small molecule inhibitors of Yes1 kinase: Counter Assay (AID 686950).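 Further: no kinase present so only ADP-Glo detection of a fixed ADP amount is tested; luminescence from ADP-Glo reporting ADP in a fixed ATP and ADP mixture; series mostly up to about 77 µM.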 Put shortly: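 Measuring interference with ADP-Glo, the assay ran 60 min at room temperature on an ATP/ADP mix lacking enzyme. Values were normalized to ATP-plus-ADP (maximum) and ATP-only (minimum) DMSO controls.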

SMILES strings stand for the structures. Several values for one entry are separate records, joined by “and”; a condition that tells them apart may be missing. Identical values can stand only once. Inconclusive results are not listed. A call without a number means that no potency is given here. Activity calls are given as the source filed them. The call rests on the fitted dose curve; in most records, active means well fitted curve in the direction sought with a large enough effect; inconclusive means small, poorly fitted or top-dose-only effect, or another doubt; inactive means no such curve, though single readings can be large; an effect the other way counts as inactive or inconclusive.

Tyrosine-protein kinase Yes (Homo sapiens), sequence (P07947 whole entry, looked up): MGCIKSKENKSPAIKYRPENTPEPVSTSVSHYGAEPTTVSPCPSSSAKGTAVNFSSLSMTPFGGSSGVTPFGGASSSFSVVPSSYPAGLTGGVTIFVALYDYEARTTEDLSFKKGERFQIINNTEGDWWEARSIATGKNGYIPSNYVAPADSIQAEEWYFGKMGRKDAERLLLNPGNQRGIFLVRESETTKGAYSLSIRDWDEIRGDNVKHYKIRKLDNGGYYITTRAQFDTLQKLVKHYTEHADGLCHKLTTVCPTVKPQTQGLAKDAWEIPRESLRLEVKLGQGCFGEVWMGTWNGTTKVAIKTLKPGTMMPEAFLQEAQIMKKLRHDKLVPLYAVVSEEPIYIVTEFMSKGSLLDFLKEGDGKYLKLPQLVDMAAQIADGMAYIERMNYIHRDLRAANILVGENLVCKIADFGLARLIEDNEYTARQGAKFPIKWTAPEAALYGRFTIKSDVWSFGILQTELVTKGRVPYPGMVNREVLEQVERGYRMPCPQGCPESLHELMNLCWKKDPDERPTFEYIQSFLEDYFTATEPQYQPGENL

Take `CCn1c(-c2nonc2N)nc2c(C#CC(C)(C)O)ncc(OCC3CCNCC3)c21`: in assay [1], the Potency is 23200 nM (active). Moreover, the call in assay [2] was inactive.

Turning to `CCN1CCC(CC(=O)Nc2n[nH]c3nc(-c4cccs4)c(Br)cc23)CC1`, in assay [1], the Potency is 26000 nM (active). Besides, in assay [2], the compound was called inactive.

With `CCS(=O)(=O)c1ccc(OC)c(Nc2ncc(-c3cccc(OC)c3)o2)c1`, the Potency in assay [1] was 130 nM (active). Further, in assay [2], the call was inactive.

Consider `NS(=O)(=O)c1ccc(N=Cc2c(O)[nH]c3ccc4ncsc4c23)cc1`, for which the Potency in assay [1] was 823 nM (active) and 923 nM (active). Further, in assay [2], the compound was classed as inactive.

As for `Clc1ccc(CNc2nccc(-c3cnn4ncccc34)n2)cc1`, in assay [1], the Potency result was “inactive”. The outcome in assay [2] was inactive.

`Cc1ccc2c(-c3ccnc(Nc4ccc5c(c4)OCCO5)n3)c(-c3ccc(C(F)(F)F)cc3)nn2n1`: in assay [1], the Potency was 823 nM (active). For the same compound, the compound was called inactive in assay [2].

As for `NS(=O)(=O)c1ccc(N=Nc2c(O)[nH]c3ccc(Cl)cc23)cc1`, the Potency in assay [1] is 36800 nM (active). In assay [2], the compound was called inactive.

Regarding `COc1ccc(CNC(=O)c2ccc(-c3cc(-c4nnc(C)o4)ccc3C)cc2)cc1`, in assay [1], the Potency result is “inactive”. The call in assay [2] was inactive.

As for `Cc1ccc(NC(=O)CC2CC2)cc1-c1ccc(C(=O)NCC2CC2)cc1`, in assay [1], the Potency result is “inactive”. Also, in assay [2], the compound was called inactive.

`COc1cc2ncnc(Nc3ccc(C)c(O)c3)c2cc1OC`: in assay [1], the Potency is 164 nM (active). Moreover, the compound was classed as inactive in assay [2].

On to `CCCNc1cccc(-n2ncc3c(NN=Cc4ccncc4)ncnc32)c1`, for which the Potency in assay [1] was 32.8 nM (active). Moreover, the compound was called inactive in assay [2].

On to `CNC(=O)c1ncccc1Nc1nc(Nc2cc3c(cc2OC)CCCN3C(=O)CN(C)C)nc2[nH]ccc12`, for which the Potency result in assay [1] is “inactive”. The compound was called inactive in assay [2].

`COc1ccc2ncnc(Nc3ccc(OCc4ccccc4)cc3)c2c1`: in assay [1], the Potency was 733 nM (active). Further, the outcome in assay [2] was inactive.

The values are drawn from PubChem BioAssay (NCATS).
